From PubChem
POLI inh = qHTS for Inhibitors of Polymerase Iota | 1% of 390,000 active | Pol iota fluorescent replication assay, 10 min | Potency, µM (series often up to 115 µM), for inactives: at the highest dose activity, negative = inhibition, hits mostly inhibitors | AID 588590, 2011; note: potency is the fitted concentration of half-maximal effect
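Fluorescent replication assay read twice, at 0 min and 10 min after adding 50 nM (final) substrate. Enzyme (10 nM) and compounds were first incubated 15 min at room temperature; enzyme-free buffer wells were negative controls.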
PI5P4K alpha inh = qHTS for Inhibitors of phosphatidylinositol 5-phosphate 4-kinase (PI5P4K) | Phosphatidylinositol 5-phosphate 4-kinase type-2 alpha (Homo sapiens), P48426 | PI5P4Kalpha enzyme, ADP-Glo luminescence, 60 min; active compounds read low | 1.2% of 330,000 active | max response, %; active = max response of -50% or lower; inconclusive = between -30% and -50%; inactive = -30% or higher; note: value at the top dose of about 77 µM; % is set by controls: 0 for no effect and ±100 for the full control effect
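Compounds were pin-transferred onto PI5P4Kalpha and substrate in HEPES pH 7.4 buffer with EGTA, CHAPS and 5% DMSO. ATP (5 microM final) started the reaction, which ran 60 minutes at room temperature before ADP-Glo detection.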
POLK inh = qHTS for Inhibitors of Polymerase Kappa; DNA polymerase kappa (Homo sapiens), Q9UBT6; purified Pol kappa, fluorescent DNA synthesis assay, 10 min; Potency, µM (series often up to 107 µM), for inactives: top-dose activity, negative = inhibition, hits mostly inhibitors; 0.53% of 400,000 active; AID 588579, 2011; note: potency is the fitted concentration of half-maximal effect; % is set by controls: 0 for no effect and ±100 for the full control effect
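Here, compound and 10 nM enzyme are combined for 15 min at room temperature; adding 50 nM substrate (final) starts DNA synthesis, tracked by fluorescence at 0 and 10 min against buffer-only wells.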
Pol eta inh = qHTS for Inhibitors of Polymerase Eta; recombinant Pol eta, fluorescent DNA replication assay; 1.2% of 390,000 active; Potency, µM (series often up to 114 µM), for the others: top-dose activity change, negative = inhibition, usual class: inhibitors; DNA polymerase eta (Homo sapiens), Q9Y253; note: potency is the fitted concentration of half-maximal effect; % is set by controls: 0 for no effect and ±100 for the full control effect
Target sequence (Q9Y253 whole entry, looked up): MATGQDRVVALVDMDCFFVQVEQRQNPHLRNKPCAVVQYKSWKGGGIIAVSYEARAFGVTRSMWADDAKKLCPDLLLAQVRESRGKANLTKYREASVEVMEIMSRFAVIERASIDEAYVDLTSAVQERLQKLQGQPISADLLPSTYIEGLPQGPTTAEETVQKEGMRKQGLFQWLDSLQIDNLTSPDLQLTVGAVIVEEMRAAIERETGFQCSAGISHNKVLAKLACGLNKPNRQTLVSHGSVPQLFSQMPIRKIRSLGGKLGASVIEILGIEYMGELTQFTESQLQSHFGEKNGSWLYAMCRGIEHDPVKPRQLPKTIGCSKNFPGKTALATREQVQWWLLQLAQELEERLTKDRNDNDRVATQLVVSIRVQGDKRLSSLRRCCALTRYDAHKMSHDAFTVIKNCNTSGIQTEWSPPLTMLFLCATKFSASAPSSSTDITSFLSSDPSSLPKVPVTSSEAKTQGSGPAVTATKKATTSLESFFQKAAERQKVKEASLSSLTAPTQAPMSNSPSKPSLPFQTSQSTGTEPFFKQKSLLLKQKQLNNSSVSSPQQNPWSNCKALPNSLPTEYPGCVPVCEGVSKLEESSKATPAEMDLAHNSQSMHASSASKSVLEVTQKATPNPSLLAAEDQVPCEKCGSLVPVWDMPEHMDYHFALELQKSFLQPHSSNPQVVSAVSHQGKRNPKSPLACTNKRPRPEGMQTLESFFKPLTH
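Pol eta (10 nM) was preincubated with compounds for 15 min at room temperature, after which fluorescent replication substrate (50 nM final) was added to start the reaction. Fluorescence was read kinetically at 0 and 10 min.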
Pol beta inh = qHTS Assay for Inhibitors of DNA Polymerase Beta; Potency, µM (top dose mostly 114 µM), for inactives: top-dose activity change, negative = inhibition, most hits filed as inhibitors; 1.3% of 340,000 active; Pol beta primer extension/strand displacement, fluorescence kinetic; note: potency is the fitted concentration of half-maximal effect; % is set by controls: 0 for no effect and ±100 for the full control effect
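Preincubation: enzyme (10 nM) with compound, 15 min, RT. Reaction: substrate added to 50 nM final. Reads: 0 and 10 min. Analysis: normalized, Hill fit.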
WRN inhibitor = qHTS for Inhibitors of WRN Helicase; AID 651768, 2012; 0.46% of 360,000 active; Potency, µM (doses to about 114 µM), inactives show at the highest dose activity change, negative = inhibition, usual class: inhibitors; WRN helicase unwinding, fluorescent forked duplex, kinetic; Bifunctional 3'-5' exonuclease/ATP-dependent helicase WRN (Homo sapiens), Q14191; note: potency is the fitted concentration of half-maximal effect; % is set by controls: 0 for no effect and ±100 for the full control effect; nearly all actives have a fitted effect of over 55% in size
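WRN at 20 nM final was preincubated with compound for 15 min at room temperature; reaction started with 100 nM forked duplex oligonucleotide carrying fluorophore and quencher plus 2 mM ATP (final). Unwinding followed kinetically by red fluorescence (ex 525/em 598 nm).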
Active calls of the source: *; u = inconclusive; x = no result shown; [ ] = another dose, or the depositor's remark. Compounds with a hit are over-represented: about 2.8% of the library has one in this group of screens. Unless noted, calls come from the whole dose curve; as a rule, active = well fitted curve in the direction sought with a large enough effect; inconclusive = small, poorly fitted or top-dose-only effect, or another doubt; inactive = no such curve, though single readings can be large; an effect the other way counts as inactive or inconclusive.

SMILES	POLI inh	PI5P4K alpha inh	POLK inh	Pol eta inh	Pol beta inh	WRN inhibitor
O=C1OCC/C1=C1/NCCNC1=O	x	-2	x	-8%	x	2%
CCOC(=O)c1c(-c2ccccc2)csc1NC(=O)/C(C#N)=C\c1ccc(O)c(OC)c1	u	u	-23%	u	x	-29%
Cc1sc(-n2c(C)cc(/C=C3\SC(=S)NC3=O)c2C)c(C#N)c1C	u	x	79µM*	22µM*	32µM*	56µM*
N#CC(C#N)=C1C=C2C=C(N3CCCCC3)CCC2CC1 (stereo unspecified)	u	1	-7%	79µM*	50µM*	u
CC(C)(C)NC(=O)c1cc(F)c(F)cc1Cl	8%	3	0%	-5%	89µM*	2%
CC1=C(C(=O)Nc2cccc(F)c2)C(c2ccsc2)C2=C(CC(C)(C)CC2=O)N1 (stereo unspecified)	-7%	-3	-10%	-21%	8%	2%
Cc1ccccc1CN1[C@H](C)[C@H](c2ccccc2)OCCS1(=O)=O	1%	x	-5%	x	x	x
COCCCNc1oc(-c2cccs2)nc1S(=O)(=O)c1ccc(C)cc1	79%	7	-3%	-19%	40µM*	-4%
COc1ccc(-c2cc(-c3ccccc3)nc(SC(C)C(=O)O)c2C#N)cc1 (stereo unspecified)	40µM*	u	-2%	-24%	0%	-20%
O=S(=O)([O-])CCC[n+]1c(SCCCS(=O)(=O)O)sc2ccc(Cl)cc21	u	-1	-3%	-11%	10%	35µM*
N#C/C(=C/c1ccc(N2CCOCC2)o1)c1nc2ccccc2[nH]1	8%	-21	-20%	u	u	56µM*
COc1ccc(NC(=O)Cn2nnc(C(=O)NCCc3ccccc3)c2N)cc1	35µM*	4	-34%	-26%	25µM*	-18%
CC(C)(C)OC(=O)CNC(=O)c1[nH]cnc1C(=O)Nc1ccc(Cl)cc1	37%	4	-1%	-23%	1%	-14%
Cc1cccc(N2CCN(C(=O)Cn3sc4nc(C)cc(C)c4c3=O)CC2C)c1 (stereo unspecified)	42%	-55*	-3%	-12%	0%	3%
CN1C(=S)N(c2ccccc2)C(=O)/C1=C/c1ccco1	12%	3	-14%	-6%	17%	-2%
COc1ccc(-c2nc(SC(CC(=O)NCCN3CCOCC3)c3cccs3)n[nH]2)cc1 (stereo unspecified)	83%	1	3%	-14%	-1%	-3%
O=C(NCc1ccccc1Cl)c1ccc(CSCc2cccc(F)c2)o1	2%	x	-21%[60.1 µM]	-16%	-14%	x
O=C1NC[C@@H](CCCCN2C[C@H](Cc3ccccc3)N(Cc3ccccc3)C(=O)C2=O)N(CCc2ccccc2)C1=O	x	-3	x	x	x	3%
COc1cc(C2c3c([nH]c(=O)[nH]c3=O)Nc3ccc4ccccc4c32)ccc1O (stereo unspecified)	u	-6	u	u	u	u
O=C(NC(Cc1ccccc1)C(=O)O)/C(=C/c1ccccc1)NC(=O)c1ccco1 (stereo unspecified)	15%	3	-2%	-10%	-1%	-8%[57.1 µM]
Cc1[nH]nc2c1C(c1ccc(-c3ccccc3C#N)o1)C(C#N)=C(N)O2 (stereo unspecified)	10%	x	4%	4%	56µM*	-31%
Cc1cc(O)c(C(=O)/C=C/c2ccc(Cl)cc2)c(=O)o1	85%	-69*	-13%	-9%	-27%	-20%
CCc1cc[n+](CC(=O)c2ccc(F)cc2)cc1C(=O)O	14%	x	4%	x	x	x
Cc1ccc2nc(NC(=O)CSc3nccn3-c3ccc(Cl)cc3)sc2c1	u	x	-3%[60.1 µM]	-16%	25µM*	x
CCc1ccc(CN(Cc2ccco2)c2cnc(S(C)(=O)=O)nc2C(=O)Nc2ccc(C)c(Cl)c2)cc1	14%	x	-19%	-21%	4%	x
SMILES	POLI inh	PI5P4K alpha inh	POLK inh	Pol eta inh	Pol beta inh	WRN inhibitor
CN1CCN(c2ccc(S(=O)(=O)N3CCCCC3)cn2)CC1	7%	-3	6%	-17%	-2%	1%
COc1ccc(Nc2cc(C(=O)NCCCN(C)Cc3ccccc3)c3ccccc3n2)cc1OC	-13%	x	-20%[60.1 µM]	-19%	u	x
COC(=O)/C(=C\Nc1ccc(Oc2ccc(F)cc2F)nc1)NC(=O)c1ccccc1	30%	3	7%	-10%	-1%	-1%
CSc1cccc(NC(=O)CN(c2ccccc2)S(=O)(=O)N(C)C)c1	u	x	-17%	u	10µM*	-18%
CCCCN1CCc2nc(N3CCN(c4ncccn4)CC3)ncc2C1	1%	x	-2%[60.1 µM]	x	2%	x
CC(C)(C)NC(=O)C(c1ccc(C(F)(F)F)cc1)n1c(=O)c(-c2ccco2)nc2ccccc21 (stereo unspecified)	x	-64*	x	x	x	-9%
CC[N+]1(CC(=O)c2ccc(Cl)cc2)CCCCC1	28%	x	-20%	x	x	x
CCOC(=O)/C(C#N)=C\c1ccco1	u	x	-20%	-8%	40µM*	-16%
O=C(NCc1nnc2c(C(F)(F)F)cc(Cl)cn12)c1cccnc1	2%	1	-1%	-17%	9%	4%
CCCCN(CCCC)S(=O)(=O)c1ccc(NC(=O)Cc2cccs2)cc1	50µM*	x	u	79µM*	u	-5%[11.6 µM]
Cc1nn(C)cc1/C=C/C(=O)c1ccc(O)cc1	-3%	-21	-20%	-3%	10%	-13%
Nc1c(C(=O)O)ccc2c1C(=O)c1ccccc1C2=O	u	-69*	-13%	-29%	u	u
Cc1nc(NC(=O)C(Cl)Cl)sc1C(=O)N(C)C	u	-6	-31%	10µM*	35µM*	u
Cc1cccc(NC(=O)c2cc(-c3ccc(C)c(C)c3O)n[nH]2)c1	79µM*	-4	11%	-26%	-9%	-6%
Cc1cc(C)c(S(=O)(=O)NCCSCc2ccco2)c(C)c1	22µM*	-19	u	20µM*	x	-12%[11.6 µM]
CCN(CCCCCCN)c1ccc2c(=O)[nH][nH]c(=O)c2c1	46%	0	-5%	79µM*	-27%	0%[11.6 µM]
CCOC(=O)c1ccc(NC(=O)COc2ccc(-n3cnnn3)cc2)cc1	u	-26	-16%	u	32µM*	-21%
